Hit rate of the full screen: of about 6,200 compounds, about 2,900 (47%) were called active. The set was probably picked from earlier hits. The list shows a part of the results. Values without a mark were called inactive. Rule as the data show it: active = inhibition above about 50%; inactive = the rest.
Assay: Mycobacterium tuberculosis growth inhibition, primary screen (AID 1259343)
Conditions: inhibition: at 10 µM, active compounds read high; outcome: 10 uM

Structure (SMILES) | inhibition
O=c1cc(CNc2cccc(F)c2)nc2sc3c(n12)CCCC3 | 30.1%
CCOC(=O)C1(CCc2ccccc2)CCCN(Cc2cccn2-c2ncccn2)C1 (stereo unspecified) | 13%
COc1ccc2cc(C3CN(Cc4noc(C5CC5)n4)CCO3)ccc2c1 (stereo unspecified) | 23.6%
COCCCNc1ncnc2c1c(-c1ccccc1)cn2-c1ccc(F)cc1 | 98.3% (active)
Cc1nnc(N2C(=N)S/C(=C\c3c(-c4ccccc4)n(C)c4ccccc34)C2=O)s1 | 23.3%
FC(F)(F)c1cccc(C(OCCN2CCN(Cc3ccco3)CC2)c2ccccc2)c1 (stereo unspecified) | -3.93%
N#Cc1ccc(NCCc2cccc(F)c2)cn1 | 36.5%
CC(=NNC(=O)c1cc(-c2ccc(Cl)s2)[nH]n1)c1ccccc1O | 40.9%
COc1ccc2cc(-c3[nH]ncc3CNC(C)Cc3cccs3)ccc2c1 (stereo unspecified) | 50.1% (active)
COCCNc1ncnc2c1c(-c1ccccc1)cn2-c1cccc(Cl)c1 | 42.5%
Cc1ccc(N=C2NN=C(c3cc(F)ccc3F)CS2)c(C)c1 | 31.9%
Cc1cccc(C)c1Cn1c(C)c(C(=O)NCc2ccc(Cl)c(Cl)c2)sc1=O | 16.1%
Cc1cccc(OCc2ccc(C(N)=O)cc2)c1C | 64.1% (active)
CCOC(=O)c1nn(-c2ccc(C(C)C)cc2)c(=O)c2c(N)scc12 | 101% (active)
O=C(O)c1c(NC(=O)C2CCCCC2)sc2c1CCC2 | 79.8% (active)
Clc1ccc(-n2ncc3c2CCN(Cc2cc4c(cc2Cl)OCO4)C3)cc1 | 23.9%
CCCc1cc(=O)[nH]c(-n2nc(C)cc2NC(=O)Cc2ccc(OCC)cc2)n1 | -19.4%
COc1ccc(OC)c(C(=O)c2coc3ccc(OC)cc23)c1 | 17.3%
O=C(O)c1cc(-c2ccccc2F)nc2cc(-c3ccccc3)nn12 | 71.8% (active)
O=C(Nc1cccc(-c2cccc(Cl)c2)c1)C1CCN(C(=O)C2CCCO2)CC1 (stereo unspecified) | 9.39%
O=C(c1cc(COc2cccc(C(F)(F)F)c2)on1)N1CCCC(CCCO)C1 (stereo unspecified) | 47.5%
CCc1c(C)nc(-n2nc(C)cc2NC(=O)c2cc(=O)c3ccccc3o2)[nH]c1=O | 101% (active)

Structure (SMILES) | inhibition
O=C(NCCc1ccccc1Cl)c1cccc2ccnn12 | 44.4%
Oc1cccc(/C=N\Nc2cc(N3CCCC3)nc(N3CCCC3)n2)c1 | 14%
O=C(Nc1nc(-c2nc3ccccc3s2)cs1)c1ccc([N+](=O)[O-])o1 | -46.3%
COc1ccc([C@H]2Oc3cc(OC)cc(OC)c3C[C@H]2O)cc1 | 70.8% (active)
Cc1cc(=O)[nH]c(-n2nc(C)cc2NC(=O)c2ccc3ccccc3c2)n1 | 94.6% (active)
O=C1c2ccccc2C(=O)N1CC1CC2C=CC1C2 (stereo unspecified) | 38.1%
Cc1ccc(NC(=O)c2cnc3cc(C(=O)N(C)C)n(C)c3c2)cc1Cl | 84.7% (active)
O=C1c2ccc([N+](=O)[O-])cc2C(=O)N1CNc1ccc2c(c1)oc1ccccc12 | 86.3% (active)
C(=Nc1ccc(C23CC4CC(CC(C4)C2)C3)cc1)c1ccncc1 | -6.32%
CC1Cc2cc(S(N)(=O)=O)ccc2N1CCCc1ccccc1 (stereo unspecified) | -10.1%
CC(=NN=c1sc2ccccc2n1C)c1ccccc1Br | 11.9%
Cc1cc(=O)[nH]c(-n2nc(-c3cccs3)cc2NC(=O)CC(C)(C)C)n1 | -0.63%
CCc1noc(CSC2=Nc3ccccc3CS2)n1 | 23%
c1ccc(Cc2nc(CCOc3ccccc3)n[nH]2)cc1 | 36.5%
Cc1cc(Br)ccc1NCC(=O)N1CCCCC1 | 95.6% (active)
c1csc(-c2noc(CN3CCCN(c4nc5ccccc5s4)CC3)n2)c1 | 91.6% (active)
O=c1[nH]c2ccccc2c(O)c1Sc1ccccc1 | 82.5% (active)
O=C(NCc1cccs1)c1cc(Br)ccc1F | 83.2% (active)
CSc1c(C#N)c(=O)[nH]c2sc(C#N)c(N)c12 | 29.1%
Cc1cc(=O)[nH]c(-n2nc(C)cc2NC(=O)C23CC4CC(CC(C4)C2)C3)n1 | 99.3% (active)
CC(C)N(C(=O)CCl)c1ccccc1 | 100% (active)
c1ccc(-c2noc3nc(NC4CC4)ccc23)cc1 | 44.6%

Structure (SMILES) | inhibition
CCC(Cc1c(I)cc(I)c(N)c1I)C(=O)O (stereo unspecified) | 84.2% (active)
C=C(NC(=O)C(=C)NC(=O)c1csc(C2=NC3c4csc(n4)C4NC(=O)c5csc(n5)C(C(C)(O)C(C)O)NC(=O)C5CSC(=N5)C(=CC)NC(=O)C(C(C)O)NC(=O)c5csc(n5)C3(CC2)NC(=O)C(C)NC(=O)C(=C)NC(=O)C(C)NC(=O)C(C(C)CC)NC2C=Cc3c(C(C)O)cc(nc3C2O)C(=O)OC4C)n1)C(N)=O (stereo unspecified) | 95.4% (active)
Cc1ccc(C2=NNC(=NCc3ccc4c(c3)OCO4)SC2)s1 | 18.8%
O=C(CSc1nnnn1-c1ccccc1)NNC(=O)c1ccc(O)cc1O | 11.6%
O=c1c(Cl)cc(C(F)(F)F)cn1Cc1coc(-c2cccs2)n1 | 25.7%
c1cnc(NCc2cccnc2N2CCc3ccccc3C2)nc1 | 36.6%
CCN(CC)P(=S)(C=C1N(C)c2ccccc2C1(C)C)CC (stereo unspecified) | 87.2% (active)
COCC(Nc1ncc(Br)cn1)c1ccc(C)o1 (stereo unspecified) | 38.8%
O=C(Nc1ccc(Cl)c(Cl)c1)N(Cc1ccc(O)cc1)C1CC1 | 27.8%
Cc1cc(=O)[nH]c(-n2nc(C)cc2NC(=O)C2CCCC2)n1 | 98.1% (active)
C(=Nn1c(-c2ccc3c(c2)OCCO3)csc1=NC1CCCCC1)c1cccnc1 | 9.36%
CC(C)CCNC(=O)CSc1nc2ccccc2o1 | 6.9%
CCOC(=O)N1CCN(S(=O)(=O)CCCOc2ccc3c(c2)OCO3)CC1 | 32.5%
Cc1cc2cc(C(=O)N3CCCC(C(=O)Nc4ccc(-c5ccco5)cc4)C3)ccc2o1 (stereo unspecified) | -11.5%
CN(Cc1ccc(F)cc1F)C(=O)NCc1ccccc1 | 93% (active)
OC(CN1CCCCCC1)CN1c2ccccc2Sc2ccccc21 (stereo unspecified) | 40.6%
Cc1cc(Cl)ccc1OCC(O)CN1CCN(c2ccccc2)CC1 (stereo unspecified) | 51.6% (active)
O=S(=O)(Nc1ccc(C(F)(F)F)cc1)c1cccc(Cl)c1 | 22.9%
CC(C)Oc1ccc(NC(=O)C2CCOCC2)cc1Cl | 95.4% (active)
Cc1ccc(OCc2cc(C(=O)NCc3cc4ccccc4[nH]3)no2)cc1C | 24.7%
Cc1ccc(OCc2cc(C(=O)N(C)CC3Cc4ccccc4O3)no2)cn1 (stereo unspecified) | inactive
CC(C)(C#N)C(=O)Nc1cc(-c2ccccc2F)no1 | 88.7% (active)

Structure (SMILES) | inhibition
O=c1nc(SC/C=C/c2ccccc2)nc2ccccn12 | -19.1%
CCCCNC(=O)c1cc2sc3ccccc3c2s1 | 101% (active)
Cc1cc(S(=O)(=O)NC2CCCCC2C)ccc1Cl (stereo unspecified) | 14.4%
Cc1ccc(OCc2ccc(C(F)(F)F)cc2)c(CO)n1 | 59.9% (active)
O=C(OC1CCCC1)c1ccc(NC(=O)C2COCCO2)cc1 (stereo unspecified) | 84.8% (active)
O=C(c1cc(F)ccc1F)C1CCCN(Cc2cccc3cnccc23)C1 (stereo unspecified) | inactive
Clc1cccc(CSc2nnc(-c3ccc4c(c3)OCO4)o2)c1 | 41.6%
Cc1nc(C)c(-c2csc(Nc3cccnc3)n2)s1 | 35.7%
Cc1ccc(C=NNC(=S)NC(C)C)o1 | 54.2% (active)
COc1cc(C(CC(=O)c2ccc(Cl)cc2)SCCO)cc(OC)c1OC (stereo unspecified) | 7.8%
Cn1ccc(C(=O)NCCc2ccc(OCc3ccccc3)cc2)cc1=O | 65.2% (active)
O=c1c(-c2cccc(Br)c2)[n+]([O-])c2ccccc2n1O | 5.77%
Cc1cc(NC(=O)Cc2cc(-c3cc4ccccc4o3)on2)no1 | -32.2%
Cc1ccc2c(=O)c(-c3cccc(C(F)(F)F)c3)coc2c1 | 57.7% (active)
Cc1occc1-c1nnc(SCc2nnc(-c3ccco3)o2)o1 | 92.5% (active)
c1ccc(-c2cnnc(N3CCCCCCC3)n2)cc1 | 48.8%
O=C1CSC2=NCN(c3ccc(Cl)c(Cl)c3)CN12 | 71.9% (active)
Cc1nccc(-c2ccc(NC(=O)/C=C/c3csc(C)n3)cc2)n1 | 86.2% (active)
C=CCSc1nc2sc(C(=O)O)c(C)c2c(=O)[nH]1 | 26.3%
O=C(C[P+](c1ccccc1)(c1ccccc1)c1ccccc1)C12CC3CC(CC(C3)C1)C2 | 95.7% (active)
COc1cc(C(=O)NC2CCOc3ccccc32)cc2c1OCCO2 (stereo unspecified) | 41.9%
CC(=O)O[C@@H]1C[C@@]2(C)[C@H](c3ccoc3)C[C@H]3O[C@]32[C@]2(C)C(=O)C(O)=C3C(C)(C)C(=O)C=C[C@]3(C)C12 (stereo partly specified) | 94.8% (active)

Structure (SMILES) | inhibition
COc1ccc(N=c2scc(-c3cc4ccccc4o3)n2CC2CCCO2)cc1 (stereo unspecified) | 77% (active)
OCc1ccccc1-c1ccc(-c2nc(CCc3ccccc3)no2)cn1 | 75.2% (active)
O=C1c2ccccc2NC2(CCCC2)N1CC(F)(F)F | 85.2% (active)
CCNCC#CCOc1ccc(C)c(C)c1 | -6.66%
Cc1ccc(-c2nc(CN3CCc4ccccc4C3)co2)c(C)c1 | 27.7%
C=CCn1c(SC(C)c2nc3sc(C)c(C)c3c(=O)[nH]2)nnc1C1CCCCC1 (stereo unspecified) | 0.9%
CCC(CC)NC(=O)c1ccc(N2CCCCC2)c([N+](=O)[O-])c1 | 96.8% (active)
CCN=c1scc(-c2ccco2)n1N=Cc1ccc2c(c1)OCO2 | 23.9%
CCOc1cc(C=NNc2nc(C)cs2)ccc1OC | 72% (active)
ON=Cc1cccc(OCc2ccccc2)c1 | -7.21%
COC(=O)c1cc(-c2ccc(C)cc2)on1 | 88.9% (active)
CCOc1ccc(OCCCCOc2ccccc2[N+](=O)[O-])cc1 | 83.2% (active)
O=C(Cc1coc(-c2ccccc2)n1)NC1CCCC1 | 21.1%
CCOc1c(Br)cc(C=CC(=O)c2ccc(F)cc2)cc1OC | -23.1%
NC(Cc1ccc(C(F)(F)F)cc1)c1csc(Nc2cnccn2)n1 (stereo unspecified) | 53% (active)
CN(Cc1ccc2c(c1)OCCO2)Cc1cc(-c2ccccc2)no1 | 37.6%
CC(NC(=O)C1=NNC(=O)CC1)C12CC3CC(CC(C3)C1)C2 (stereo unspecified) | 68% (active)
CCc1c(C)nc(-n2nc(C)cc2NC(=O)c2cccc3ccccc23)[nH]c1=O | 100% (active)

— PubChem BioAssay AID1259343 (VanderVen Lab, College of Veterinary Medicine, Cornell …, 2017)
